Compounds without any hit were thinned out: in the full panel of roughly 83,000, 20% have a hit.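 For each line, cells grew in 96-well plates with the test compound present at a single concentration for 48 hours.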 Values without a mark were called inactive. Calls of active or inactive are those of the source. Rule for the calls: active = growth percent below 10; inactive = the rest.
Tests used:
Test in all cases: NCI-60 one-dose screen, 48 h (100 = growth as untreated, 0 = no growth, -100 = all killed)
Details in all cases: 10 µM unless noted
[1] = test system: K-562 leukemia
[2] = test system: MALME-3M melanoma
[3] = test system: MDA-MB-231 breast
[4] = test system: RXF 393 renal
[5] = test system: SF-268 CNS
[6] = test system: SF-295 CNS
[7] = test system: SF-539 CNS
[8] = test system: UACC-257 melanoma
[9] = test system: M14 melanoma
[10] = test system: HCT-15 colon
[11] = test system: HT29 colon
[12] = test system: SNB-75 CNS
[13] = test system: SNB-19 CNS
[14] = test system: U251 CNS
[15] = test system: PC-3 prostate
[16] = test system: SK-MEL-5 melanoma
[17] = test system: UACC-62 melanoma
[18] = test system: LOX IMVI melanoma
[19] = test system: SK-MEL-28 melanoma
[20] = test system: SK-MEL-2 melanoma

Row | Compound | growth [1] | growth [2] | growth [3] | growth [4] | growth [5] | growth [6] | growth [7] | growth [8] | growth [9] | growth [10] | growth [11] | growth [12] | growth [13] | growth [14] | growth [15] | growth [16] | growth [17] | growth [18] | growth [19] | growth [20]
1 | O=c1/c(=C\c2ccc(-c3ccccc3)o2)sc2nc(-c3ccccc3)nn12 | 102% | 102% | 97.9% | 115% | 96.8% | 105% | 105% | 106% | 100% | 91.8% | 102% | 99.8% | 93.3% | 98.8% | 95.7% | 101% | 98.7% | 95.9% | 109% | 114%
2 | CCN(CC)c1ccc(C=O)c(OCc2cn(CC(=O)Nc3ccc(Cl)cc3)nn2)c1 | 51.7% | 91.5% | 80.4% | 34.1% | 84.6% | 65.8% | 75% | 108% | 87.7% | 61.4% | 73.2% | 103% | 69% | 53.7% | 56.2% | 92.7% | 58% | 58.8% | 92.7% | 89.7%
3 | C[C@@H]1CN(c2ccc3ncc(C#Cc4cncc(C(=O)Nc5ccc(CN6CCN(C)CC6)c(C(F)(F)F)c5)c4)n3n2)C[C@H](C)O1 | -11.8% (active) | -68.9% (active) | -24.9% (active) | -92.1% (active) | -60.3% (active) | 0.595% (active) | -96.1% (active) | -19.1% (active) | -76.3% (active) | -17.2% (active) | -65.8% (active) | -79.3% (active) | -4.76% (active) | -97.9% (active) | 0.777% (active) | -94.5% (active) | -65.9% (active) | -87.7% (active) | -89.5% (active) | -89.7% (active)
4 | CCCC(=O)NC(c1cccnc1)c1cc(C)c2cccnc2c1O (stereo not given) | 22.6% | 53.1% | 35.5% | 81.9% | 42.1% | 32.3% | 23.3% | 20.9% | 27.5% | 24.2% | 21.5% | 77.5% | 61.4% | 41.3% | 56.9% | 48.7% | 28.4% | 40.2% | 42.5% | 101%
5 | COc1ccc(-c2nn3c(-c4ccccc4F)nnc3s2)cc1 | 18.7% | 66.1% | 41.1% | 68.4% | 74.2% | 58.5% | 59.3% | 86.4% | 34.8% | 31.5% | 39.3% | 66.3% | 73.2% | 55.7% | 83.1% | 64.4% | 51.1% | 60.3% | 59.4% | 30.5%
6 | COc1ccc(-c2cc(C(=O)N=Nc3c(O)[nH]c4ccccc34)c3ccccc3n2)cc1OC | 106% | 95.6% | 91.5% | 101% | 100% | 95.7% | 95.6% | 98.2% | 95.6% | 96.9% | 102% | 92% | 97.9% | 95.3% | 91.6% | 97.3% | 91.5% | 105% | 98.1% | 107%
7 | C#C[C@]1(O)CC[C@H]2[C@@H]3CC=C4c5sc(-c6ccc(F)cn6)nc5CC[C@]4(C)[C@H]3CC[C@@]21C | 6.31% (active) | 67.6% | 17.1% | -50.7% (active) | 23% | -70.6% (active) | -45.8% (active) | -31.8% (active) | 36.7% | 30.5% | 38.3% | -13.2% (active) | 31.5% | 15.7% | 24.2% | 33.4% | 0.399% (active) | -63.9% (active) | -28.5% (active) | -28.4% (active)
8 | Fc1ccc(-c2nc(C(Cl)Cl)nc3cc(-c4ccccc4)nn23)cc1 | 11.4% | -15% (active) | 11.8% | -70.1% (active) | 24% | 6.38% (active) | 32.8% | 1.45% (active) | -40.7% (active) | 4.01% (active) | -9.69% (active) | -14.7% (active) | 3.82% (active) | -53.6% (active) | 31% | 57% | 40.6% | 32.4% | -13.8% (active) | 115%
9 | CCOc1ccc([C@H]2C(C(=O)c3ccc(Cl)cc3)C3(N[C@@H]2c2ccccc2)C(=O)Nc2ccc(Br)cc23)cc1 (stereo not given in full) | 14.2% | 64.8% | 11% | 16.6% | 28.9% | 37.8% | 48.8% | 68.5% | 37.6% | 33.4% | -27.1% (active) | 26.9% | 47.6% | 13.5% | 13.8% | 47.8% | 51.4% | -36.2% (active) | 75.2% | 56.6%
10 | CCC/C=C/C=C/C(=O)N[C@@H](Cc1cc(F)cc(F)c1)C(=O)N[C@@H]1C(=O)N2CCC[C@H]2C(=O)N2CCCC[C@H]2C(=O)N[C@@H](C)C(=O)N2C[C@H](C)C[C@H]2C(=O)O[C@H]1C | 17.6% | 30.8% | 28.7% | 46.3% | 31.3% | 10.3% | 38.3% | 17% | 16.5% | 16.2% | 9.05% (active) | 28.5% | 25.8% | 26.8% | 14.5% | 10.5% | 13.6% | -25.3% (active) | 29% | -12.9% (active)
11 | CCCCCCNC(=O)Oc1ccc(/C(=C(/C)c2ccccc2)c2ccc(OCCN3CCCCCC3)cc2)cc1 | -9.12% (active) | 12.2% | 41.7% | 9.02% (active) | 62.2% | 36.3% | 11.1% | -2.81% (active) | -39.7% (active) | 9.9% (active) | -13.3% (active) | 56% | 66.7% | 22.1% | 38.7% | 20.1% | 44.2% | -14.5% (active) | 44.4% | 95.9%
12 | COc1ccc(/C=N/Nc2ccnc3cc(Cl)ccc23)cc1Cl | -52.8% (active) | -78.5% (active) | -71.3% (active) | -58% (active) | -64.7% (active) | -53.1% (active) | -90.4% (active) | -84.4% (active) | -84.5% (active) | -20.4% (active) | -55.3% (active) | -88.5% (active) | -79.2% (active) | -90.7% (active) | -24.9% (active) | -93.5% (active) | -86.4% (active) | -35.5% (active) | -92.4% (active) | -88% (active)
13 | CCCC(=O)NC(c1ccc2c(c1)OC(F)(F)O2)c1cc(C)c2cccnc2c1O (stereo not given) | 15.9% | 14.4% | 34.8% | 55.4% | 18.7% | 20.9% | 8.69% (active) | 3.17% (active) | -11.5% (active) | 39.3% | 32.3% | 40.4% | 22.5% | 14.8% | 36.6% | -31.2% (active) | -16.7% (active) | 21.1% | 17.1% | 40.2%
14 | Fc1ccc(-c2cc3nc(C(Cl)Cl)nc(-c4ccccc4)n3n2)cc1 | 19.2% | 47.2% | -10.2% (active) | -62.9% (active) | 10.2% | 2.73% (active) | -10.6% (active) | -2.11% (active) | 26.9% | 7.35% (active) | -41.4% (active) | -30% (active) | -6.52% (active) | -58.2% (active) | -24.5% (active) | 75.2% | 36.2% | 86.9% | -7.7% (active) | 53.5%
15 | O=[N+]([O-])c1ccc(O)c2ncccc12 | 12.6% | 38% | 31.9% | 41.6% | 37.2% | 23.1% | 23.2% | 16.5% | 31.9% | 21.3% | 20% | 48.5% | 23.8% | 17.2% | 31.3% | 15.3% | 10.5% | 25.2% | 29.1% | 78.3%
